The text below walks through data of PubChem BioAssay.

Records with an inconclusive call do not appear. Calls of active or inactive are those of the source.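 How the source made its calls, unless noted: active means viability at or under a set limit in both replicates, limit being median viability minus 3 SD (cut at about 48% in these data, passing the limit was not always enough); inconclusive means at or under the limit in just one replicate; inactive means at or above the limit in both replicates.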

Assay [1] in a line: reducers of endogenous Her2 protein level, primary screen, SKBR3 breast tumor cells, AlphaScreen, ATP viability (AID 461;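 active means Her2 level under about 52% in both replicate screens, with viability over 70% of control, limit read from the data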;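 on Her2 level: lower value means less Her2 protein in the cells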;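 on viability: percent of carrier control wells set as 100% viability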). The note with it: 18-24 h, measured here: SKBR3 viability, ATP luminescence, at 10 µM.
Assay [2] has as its target Receptor tyrosine-protein kinase erbB-2 (Homo sapiens) (UniProt P04626). Described as above. The note with it: 18-24 h, at 10 µM, stronger effect = lower value.
Assay [3] is described as follows: SK-BR-3 cell growth inhibitors, pilot screen, 24 h, human (AID 572;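 active means viability at or below 10% of carrier control in both of two separate runs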;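 further: compound exposure lasted between 18 and 24 h rather than exactly 24 h; 100% = carrier-treated control wells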). The settings on record: SK-BR-3 viability, CellTiter-Glo luminescence, at 10 µM, stronger effect = lower value.
Assay [4] is described as follows: HUVEC growth inhibition – cell-based, human, primary screen (AID 575;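 active means viability at or below 30% in both replicate assays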;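 further: 100% = median of untreated cell wells with 0.1% DMSO on each plate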). The note with it: HUVEC proliferation, CellTiter-Glo luminescence, 72 h; at 10 µM; stronger effect = lower value.
Assay [5] in a line: growth inhibitors of H69AR lung tumor, primary screen, human, duplicate replicates (AID 580).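 Further: 100% = mean luminescence of untreated wells and 0% = no signal.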 The note with it: H69AR lung tumor cells viability, ATP luminescence, 72 h; at 10 µM; stronger effect = lower value.
Assay [6] in a line: reversal of MRP1-mediated doxorubicin resistance, pilot screen, H69AR cells, doxorubicin co-treatment (AID 601;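 active means viability loss from added drug above about 55%, and viability with drug at most 40%, in both replicates, limit read from the data, passing the limit was not always enough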). The settings on record: CellTiter-Glo, 72 h, at 10 µM; for differential viability (reversal): stronger effect = higher value.
Assay [7] is described as follows: 384-well plate pilot, post-Golgi transport modulator project, inhibition of yeast transport mutant growth (AID 636; in the data active means inhibition above about 31%). The note with it: absorbance 615 nm, about 18 h, stronger effect = higher value.
A short description of assay [8]: growth suppression of yeast trafficking mutant, preliminary HTS, modulators of trafficking downstream of Golgi apparatus project, 1536-format plate, OD 615 nm (AID 637; in the data active means inhibition above about 30%). The settings on record: yeast transport mutant growth, absorbance 615 nm, 18 h; stronger effect = higher value.
The nature of assay [9]: OD615 S. cerevisiae growth inhibition, permissive medium, pilot counter-assay, permissive growth control for S. cerevisiae lifespan shortening project (AID 705;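 active means growth inhibition above 25% in both replicates, a cutoff set 3 SD above the mean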). The settings on record: OD615, 24 h, at 10 µM, stronger effect = higher value.
The nature of assay [10]: Restrictive medium S. cerevisiae growth inhibition, OD615, pilot screen of yeast lifespan reduction project, restrictive growth control (AID 706;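 active means growth inhibition above a set limit, 3 SD over mean compound inhibition, in both replicates, cut at about 43% in these data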;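 further: modified DeaD lifespan yeast strain shifted to restrictive glucose medium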). The note with it: OD615, 48 h, at 10 µM, stronger effect = higher value.
Assay [11] in a line: viability gain of MRP-1-high H69AR cells under doxorubicin, pilot screen, MRP-1 activator project, CellTiter-Glo, duplicate (AID 807;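 active means viability increase at or above a cutoff of the median across tested compounds plus 3 SD, cut at about 8.5% in these data, passing the limit was not always enough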;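 further: compound pretreatment 18-22 h then 72 h combined with doxorubicin; 0% = doxorubicin alone and 100% = vehicle without doxorubicin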). The note with it: H69AR viability with doxorubicin, CellTiter-Glo luminescence; at 10 µM; stronger effect = higher value.
Assay [12] can be described thus: growth suppression of beta-catenin knockout HCT116, pilot screen, human colon tumor cells (AID 823;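 active means cell viability at or below a set limit in both duplicate runs, the limit being the all-compound median minus 4 SD, cut at about 23% in these data, passing the limit was not always enough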;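 further: 0% = wells killed by 20 µM Hyamine and 100% = untreated DMSO cell wells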). The settings on record: CellTiter-Glo, 60 h, at 10 µM, stronger effect = lower value.
A short description of assay [13]: growth suppression of PTEN-deleted HCT116, pilot screen, cell-based, HCT116 clonal line, CellTiter-Glo (AID 824;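 active means viability at or below 27.92% in each of two runs, the all-compound median minus 4 SD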;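 further: 0% = 20 µM Hyamine control and 100% = vehicle cell control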). The settings on record: 60 h, at 10 µM, stronger effect = lower value.
Assay [14] is described as follows: inhibitors of the yeast RAM network, pilot screen, dse1pr::URA3 reporter, 5-FOA selection (AID 869;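 active means inhibition over a set limit, the all-compound mean plus 3 SD, in both replicate runs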;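 further: 0% = DMSO wells with no growth and 100% = 10 µM 1-NA-PP1 with full growth; RAM network block rescues cells from 5-FOA so hits raise OD615 growth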). The note with it: S. cerevisiae dse1pr::URA3 5-FOA growth, OD615, 2 d; at 10 µM; stronger effect = higher value; strain carries analog-sensitive mutant Cbk1 kinase.
Assay [15] is described as follows: RAM signaling pathway blockade in yeast – S. cerevisiae, Pdr1DBD-CYC8 efflux-inhibited sensitized strain, primary screen (AID 1298;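 active means RAM network inhibition above 8.4% in each of two replicates, 3 SD over the compound average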;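 further: 0% = DMSO untreated cells without growth and 100% = 10 µM 1-NA-PP1 full growth; higher means more yeast growth rescued from 5-FOA killing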). The settings on record: S. cerevisiae cbk1-as DSE1-URA3 strain, 5-FOA growth OD615, 2 d; at 50 µM; stronger effect = higher value.
The mark [16] stands for this setting: H69AR cells + 2 uM doxorubicin, measured here: viability with 2 uM doxorubicin, stronger effect = lower value.
[17] abbreviates: H69AR cells, compound alone cytotoxicity.

Chain of Receptor tyrosine-protein kinase erbB-2 (Homo sapiens) (P04626 whole entry, looked up): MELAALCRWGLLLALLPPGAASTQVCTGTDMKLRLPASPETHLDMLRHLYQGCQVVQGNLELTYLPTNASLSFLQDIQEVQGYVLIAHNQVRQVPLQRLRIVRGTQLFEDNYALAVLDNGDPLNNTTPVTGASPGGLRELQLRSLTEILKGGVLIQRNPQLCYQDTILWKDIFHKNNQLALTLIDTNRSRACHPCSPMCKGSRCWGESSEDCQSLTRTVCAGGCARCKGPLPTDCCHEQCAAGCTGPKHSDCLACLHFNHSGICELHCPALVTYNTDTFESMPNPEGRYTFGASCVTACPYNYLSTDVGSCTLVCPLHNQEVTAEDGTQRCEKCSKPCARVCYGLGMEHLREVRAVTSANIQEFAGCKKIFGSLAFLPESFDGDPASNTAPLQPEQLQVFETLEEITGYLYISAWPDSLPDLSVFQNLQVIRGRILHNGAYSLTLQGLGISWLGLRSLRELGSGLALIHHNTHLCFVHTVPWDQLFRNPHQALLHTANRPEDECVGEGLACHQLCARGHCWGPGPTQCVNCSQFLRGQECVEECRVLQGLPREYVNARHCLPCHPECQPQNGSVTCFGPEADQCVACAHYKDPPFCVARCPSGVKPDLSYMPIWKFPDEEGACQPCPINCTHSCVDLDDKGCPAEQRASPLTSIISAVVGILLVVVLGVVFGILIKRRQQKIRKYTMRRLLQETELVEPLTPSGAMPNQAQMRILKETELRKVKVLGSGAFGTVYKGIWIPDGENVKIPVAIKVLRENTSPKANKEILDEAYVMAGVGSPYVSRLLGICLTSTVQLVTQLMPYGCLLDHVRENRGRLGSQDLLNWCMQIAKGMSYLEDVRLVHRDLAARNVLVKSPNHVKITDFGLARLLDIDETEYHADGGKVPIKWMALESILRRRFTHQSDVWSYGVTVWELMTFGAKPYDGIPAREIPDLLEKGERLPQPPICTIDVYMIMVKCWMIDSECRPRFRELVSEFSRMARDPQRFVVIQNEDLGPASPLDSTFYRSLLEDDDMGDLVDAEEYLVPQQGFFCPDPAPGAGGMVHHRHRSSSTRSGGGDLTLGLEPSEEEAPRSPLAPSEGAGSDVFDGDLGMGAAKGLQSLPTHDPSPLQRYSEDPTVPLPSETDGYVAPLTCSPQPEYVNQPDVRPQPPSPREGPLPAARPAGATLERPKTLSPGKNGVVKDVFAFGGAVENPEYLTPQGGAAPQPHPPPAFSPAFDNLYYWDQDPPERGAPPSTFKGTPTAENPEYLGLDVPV

Take `O=C(CCn1c(=O)oc2ccccc21)NCCN1CCOCC1`: the viability in [1] is 104%; in [3] it was 104% (inactive); in assay [4], 93.4% (inactive); in [5], 85.9% (inactive); in assay [6] (setting [16]) it was 89.6%; in [6] (setting [17]) it was 85.9%. Moreover, the viability in [12] was 107% (inactive); in [13] it was 101% (inactive). In addition, the Her2 level in assay [2] was 120% (inactive). In addition, the differential viability (reversal) in assay [6] (H69AR cells + 2 uM doxorubicin) is -3.67% (inactive). Moreover, the figures for the inhibition in [7], in [8] and in [14] were 0.8% (inactive), -6.5% (inactive) and 2.63% (inactive), respectively. Moreover, the values for the growth inhibition in assay [9] and in assay [10] were -9.38% (inactive) and -6.78% (inactive), respectively. In addition, the viability increase in [11] is -1.28% (inactive). For the same molecule, the RAM network inhibition in [15] was 4.16% (inactive).
On to `COc1ccc(NC(=O)C2CCCN2S(=O)(=O)c2cccc3cccnc23)c(OC)c1` (stereo not given), for which the viability was 96% in [1]; 96% (inactive) in assay [3]; 90.5% (inactive) in assay [4]; 95% (inactive) in [5]; 95.9% in [6] (setting [16]); 95% in [6] (setting [17]). Moreover, the values for the viability in assay [12] and in assay [13] were 91.6% (inactive) and 84.3% (inactive), respectively. In addition, the Her2 level in assay [2] was 106% (inactive). The differential viability (reversal) in [6] (H69AR cells + 2 uM doxorubicin) is -0.87% (inactive). In addition, the inhibition is 91.4% (active) in assay [7], 84.7% (active) in assay [8] and 0.91% (inactive) in assay [14]. Moreover, the growth inhibition in assay [9] was 98.5% (active); in [10], 95.7% (active). Moreover, in assay [11], the viability increase was -2.76% (inactive). For the same molecule, the RAM network inhibition in [15] was -1.73% (inactive).
Consider `COc1nnc(-c2ccc(C)c(S(=O)(=O)NCCO)c2)c2ccccc12`, for which the viability was 93.5% in [1]; 93.5% (inactive) in assay [3]; 110% (inactive) in assay [4]; 87.9% (inactive) in assay [5]; 90.3% in assay [6] (setting [16]); 87.9% in [6] (setting [17]). Also, the viability in assay [12] is 106% (inactive); in assay [13], 101% (inactive). In assay [2], the Her2 level was 108% (inactive). Besides, in assay [6] (H69AR cells + 2 uM doxorubicin), the differential viability (reversal) was -2.42% (inactive). Moreover, the inhibition is -1.04% (inactive) in [7], -6% (inactive) in [8] and -0.06% (inactive) in assay [14]. For the same molecule, the growth inhibition is -0.385% (inactive) in [9] and 10% (inactive) in [10]. Further, the viability increase in [11] was -1.67% (inactive). Moreover, the RAM network inhibition in assay [15] is 2.58% (inactive).
As for `CCc1ccc(C2CC(c3cccc(OC)c3)n3nc(N)nc3N2)cc1` (stereo not given), the viability in [1] was 90%; in assay [3] it was 90% (inactive); in [4], 113% (inactive); in [5], 105% (inactive); in [6] (setting [16]), 97.5%; in assay [6] (setting [17]) it was 105%. Besides, the values for the viability in [12] and in [13] were 93.3% (inactive) and 81.1% (inactive), respectively. Further, in assay [2], the Her2 level is 92% (inactive). Further, in assay [6] (H69AR cells + 2 uM doxorubicin), the differential viability (reversal) is 7.42% (inactive). Moreover, the inhibition is 2.31% (inactive) in [7], 4.83% (inactive) in assay [8] and 1.21% (inactive) in [14]. Besides, the growth inhibition in assay [9] was -0.21% (inactive); in assay [10], 12% (inactive). Further, in assay [11], the viability increase is 2.74% (inactive). For the same molecule, the RAM network inhibition in assay [15] is 4.95% (inactive).
Take `COC1CCCCC1Nc1cccc(SC)c1` (stereo not given): the viability was 100% in assay [1]; 100% (inactive) in [3]; 104% (inactive) in assay [4]; 88.3% (inactive) in [5]; 77.7% in assay [6] (setting [16]); 88.3% in [6] (setting [17]). The viability in [12] was 80.6% (inactive); in [13], 75.1% (inactive). The Her2 level in assay [2] was 112% (inactive). The differential viability (reversal) in assay [6] (H69AR cells + 2 uM doxorubicin) is 10.6% (inactive). For the same molecule, the inhibition in [7] was -3.25% (inactive); in assay [8], -3% (inactive); in assay [14] it was 1.83% (inactive). The growth inhibition is -1.82% (inactive) in assay [9] and -18.4% (inactive) in assay [10]. The viability increase in [11] was -3.29% (inactive). For the same molecule, the RAM network inhibition in assay [15] was 7.2% (inactive).
